# In all, about 310,000 compounds went through this assay and about 2,200 (0.71%) showed an effect of 50% or more. Effects have a minus sign here. This is one part of a sample in which strong results are shown more often than they occur.
# Molecular target: human ether-à-go-go-related gene (hERG) potassium channel (human, UniProt Q12809)
# Test: primary screen, population patch clamp on CHO cells stably expressing hERG; higher = less effect of the substance
# Chain of human ether-à-go-go-related gene (hERG) potassium channel (Q12809 whole entry, looked up): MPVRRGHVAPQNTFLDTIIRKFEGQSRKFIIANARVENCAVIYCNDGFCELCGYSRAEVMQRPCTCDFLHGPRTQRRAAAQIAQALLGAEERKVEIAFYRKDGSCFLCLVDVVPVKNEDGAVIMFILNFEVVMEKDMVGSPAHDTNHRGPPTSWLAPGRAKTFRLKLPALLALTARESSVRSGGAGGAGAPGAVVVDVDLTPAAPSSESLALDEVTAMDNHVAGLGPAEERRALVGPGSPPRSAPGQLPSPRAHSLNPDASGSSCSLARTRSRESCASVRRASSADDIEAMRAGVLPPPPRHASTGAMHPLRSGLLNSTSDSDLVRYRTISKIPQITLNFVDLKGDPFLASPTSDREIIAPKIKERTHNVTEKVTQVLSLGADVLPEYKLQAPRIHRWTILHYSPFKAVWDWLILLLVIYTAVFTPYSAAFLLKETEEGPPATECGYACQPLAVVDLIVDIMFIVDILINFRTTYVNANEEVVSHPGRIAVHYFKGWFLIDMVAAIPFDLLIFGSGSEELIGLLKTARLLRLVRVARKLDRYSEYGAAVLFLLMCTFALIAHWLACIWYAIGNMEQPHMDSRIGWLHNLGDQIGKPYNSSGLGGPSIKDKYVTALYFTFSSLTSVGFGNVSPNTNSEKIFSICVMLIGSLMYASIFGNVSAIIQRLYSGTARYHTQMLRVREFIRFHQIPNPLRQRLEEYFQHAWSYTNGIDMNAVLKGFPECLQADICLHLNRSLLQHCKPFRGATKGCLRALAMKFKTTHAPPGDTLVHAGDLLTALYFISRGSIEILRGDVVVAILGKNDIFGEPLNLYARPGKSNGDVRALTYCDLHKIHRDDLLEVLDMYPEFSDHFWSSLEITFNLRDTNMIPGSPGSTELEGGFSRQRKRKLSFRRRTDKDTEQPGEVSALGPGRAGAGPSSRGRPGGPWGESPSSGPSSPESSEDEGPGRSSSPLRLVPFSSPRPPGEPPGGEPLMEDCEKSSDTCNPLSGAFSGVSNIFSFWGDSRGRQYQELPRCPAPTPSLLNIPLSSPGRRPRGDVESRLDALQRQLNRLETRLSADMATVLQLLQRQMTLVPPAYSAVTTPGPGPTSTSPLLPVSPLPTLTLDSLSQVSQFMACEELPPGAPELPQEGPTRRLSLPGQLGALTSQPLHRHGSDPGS
row,Compound,"hERG current change (%, negative = inhibition) at 1uM [%]"
1,Fc1ccc(CSc2nnc3ccc(-c4ccncc4)nn23)cc1,-61.2
2,COc1ccc(NC(=S)N2CCN(C(=O)c3ccco3)CC2)c(OC)c1,8.24
3,O=C(NCCc1ccc(Cl)cc1)/C(=C/c1cccnc1)NC(=O)c1ccccc1,-53.8
4,CC(C)[C@@H]1NC(=O)c2cc([N+](=O)[O-])cc(I)c2NCCC[C@@H](C(N)=O)NC(=O)[C@H](CO)NC1=O,8.46
5,O=c1c([N+](=O)[O-])c(N2CCCC2)c2ccccc2n1-c1ccccc1,4.99
6,COc1cccc(OCC(O)CN2CCC(C)CC2)c1.Cl (centres unmarked),3.42
7,Cc1nc2ccccn2c1C(=O)N=Nc1c(O)[nH]c2ccccc12,13.2
8,Cc1[nH]n(-c2ccc([N+](=O)[O-])cc2)c(=O)c1C=NCCN1CCN(C(=O)c2ccccc2F)CC1,-34.2
9,COc1ccc(CN2CCNC(=O)C2CC(=O)N(C)CCC2CCOCC2)cc1OC (centres unmarked),13.7
10,O=C(NNC(=S)Nc1ccc(F)cc1)c1ccccc1OC(F)F,6.53
11,CS(=O)(=O)N(CC(=O)N1CCN(Cc2ccccc2)CC1)c1cccc(Cl)c1,-23
12,CCn1c(=O)c(C(=O)NCCc2ccc(OC)c(OC)c2)c(O)c2ccccc21,8.62
13,CCN1CCN(CCC(=O)Nc2cccc(C)c2)CC1.Cl,9.56
14,CCOC(=O)c1cc2c(=O)n3cccc(C)c3nc2n(CCCOC)c1=NC(=O)c1cccnc1,-65.4
15,CCn1c(SCC(=O)NCc2ccc3c(c2)OCO3)nnc1-c1c[nH]c2ccccc12,14.9
16,COC(=O)CC1NCCc2cc(OC)c(OC)cc21 (centres unmarked),5.12
17,CC(C(=O)N1CCN(c2ccccc2)CC1)c1ccc([N+](=O)[O-])cc1 (centres unmarked),-12.2
18,O=C(Nc1ccccc1N1CCN(C(=O)c2ccccc2)CC1)c1ccc(Cl)cc1,-7.21
19,COc1ccccc1CN1CCC(n2nccc2NC(=O)c2ccccc2Cl)CC1,-47.2
20,O=[N+]([O-])c1ccc(CN2CCOCCOCCN(Cc3ccc([N+](=O)[O-])cc3)CCOCC2)cc1,-86.9
21,CC(=O)c1ccccc1NS(C)(=O)=O,9.61
22,N#Cc1cn(CCCOc2ccccc2)c2ccccc12,11.3

row,Compound,"hERG current change (%, negative = inhibition) at 1uM [%]"
1,COc1ccc(NC(=O)NCCN2CCc3ccccc3C2)cc1,-1.55
2,N=c1c(S(=O)(=O)c2ccccc2)cc2c(=O)n3ccccc3nc2n1Cc1ccco1,18.6
3,Cc1cccc(C(=O)Nc2cccc3cccnc23)c1,17.4
4,COc1ccccc1-n1c(SC(C)C(=O)NCC2CCCO2)nc2cc(Cl)ccc2c1=O (centres unmarked),12.1
5,N#Cc1ccc(N2CCCNCC2)nc1,-90.9
6,Cc1nc2ccccn2c1CN(C)C(=O)C1CCC(=O)N(Cc2cccc(F)c2)C1 (centres unmarked),-58
7,O=C(CSc1nnc(-c2ccco2)o1)N1c2ccccc2CCc2ccccc21,9.21
8,CN(C)CCCN(C(=O)COc1ccccc1)c1nc2c(F)cccc2s1.Cl,-55.8
9,Cc1nc(-c2ccc([N+](=O)[O-])cc2)nc2[nH]ccc(=O)c12,14.5
10,Cc1nc2ccc(Br)cc2c2c1CC(CO)O2 (centres unmarked),15.9
11,O=C(Nc1ccnn1C1CCN(C2CCCCC2)CC1)c1ccccc1,12.1
12,Cl.Fc1ccc(C(OCCN2CCCC2)c2ccc(F)cc2)cc1,-37.9
13,CCCCc1nnc(NC(=O)COC)s1,16.3
14,Brc1ccc(NC(c2ccccc2)c2ccncc2)cc1.Cl (centres unmarked),17.3
15,NC(=O)c1ccccc1NC(=O)CN1CCN(Cc2ccc(Cl)cc2Cl)CC1,-75.8
16,N=c1c(C(=O)NC2CCCC2)cc2c(=O)n3ccccc3nc2n1Cc1ccccc1,-55.9
17,COc1ccc(N(C(=O)Cc2cccs2)C(C(=O)NC2CCCCC2)c2cccn2C)cc1 (centres unmarked),9.18
18,OCCC1CN(Cc2cc(F)ccc2-n2cccn2)CCN1Cc1ccc(F)cc1 (centres unmarked),-36.9
19,CC1CCCN(CC(=O)Nc2ccc(S(=O)(=O)N3CCCCCC3)cc2)C1 (centres unmarked),-1.45
20,O=[N+]([O-])c1cccc(N(CC(O)CN2CCCC2)S(=O)(=O)c2ccccc2)c1 (centres unmarked),-25.9
21,Cc1cccc(CN2CCN(Cc3cccc(-n4cccn4)c3)CC2CCO)n1 (centres unmarked),-13.6
22,COc1ccc(-c2cc(C)no2)cc1S(=O)(=O)N(C)c1ccc(C)c(C)c1,9.2
